Hit rate of the full screen: of about 360,000 compounds, about 740 (0.21%) were called active. Not shown: some 2% with an inconclusive outcome. Many of the other results were omitted from the sample, so actives are more common in it than they were. Values without a mark were called inactive. The call rests on the fitted dose curve; in most records, active means well fitted inhibition curve with a large enough effect; inconclusive means small, poorly fitted or top-dose-only effect; inactive means no such curve, though single readings can be large or run the other way.
Each molecule was assayed on Plasmodium falciparum AMA1 (3D7) - RON2 peptide interaction (assay: qHTS for Inhibitors of AMA1-RON; Towards Development of Antimalarial Drug Lead: Primary Screen). Settings: AlphaScreen AMA1-biotinylated RON2 peptide binding; series mostly up to 58.2 µM; activity change, negative = inhibition: at the top concentration.
Source text: Plasmodium, the causative agent of malaria, is one of the world's deadliest parasitic diseases. Currently there is no vaccine available and there is widespread resistance to common anti-malarial drugs. This warrants novel, alternative approaches for developing improved therapy. During infection, one such essential interaction is between two parasite proteins, the apical membrane antigen1 (AMA1) that is translocated onto the merozoite surface and the rhoptry neck protein 2 (RON2), which is transferred to the red blood cells (RBC) membrane during invasion (Besteiro et.al., 2009). Recently, the Miller lab has shown that the interaction between AMA1 and RON2 is essential for junction formation of the parasite with the host cell (Srinivasan et.al., 2011). The binding of the RON2 peptide to the hydrophobic pocket in AMA triggers the formation of the moving junction which provides a firm anchor for the parasite to pull itself into the RBC using its actin-myosin motor; an irreversible step that commits the parasite for invasion. Only one AMA1 and RON2 genes exists in Plasmodium and there are no alternate pathways. Moreover, the region corresponding to RON2 peptide is conserved in all P. falciparum isolates for which sequences are available. The key residues in the AMA1 hydrophobic pocket that binds RON2 are also conserved and indicate a functional constraint governing this essential step in invasion since a short RON2 peptide (RON2L) corresponding to the binding region on AMA1 is sufficient to compete with the native RON2 protein and inhibits invasion (Tonkin et.al, 2011). Therefore, developing small molecule inhibitors of this interaction offers a promising target opening a new arena for anti-malarial therapeutics drug design.
In collaboration with the Miller lab, a quantitative High Throughput Screen using the AlphScreen technology was developed using a recombinant his-tagged AMA1 and a biotinylated RON2 peptide. This fluorescent screen was assayed against the NIH Molecular Libraries Small Molecule Repository (MLSMR). Inhibition of this protein-protein interaction is the desired outcome of this assay. However, due the limitations of this AlphaScreen assay, a large number of artifacts were observed. An AlphaScreen counterscreen was run to identify the true inhibitors, triage compound activity, and weed out false positives.
NIH Chemical Genomics Center [NCGC]
NIH Molecular Libraries Probe Centers Network [MLPCN]
Assay Submitter (PI): Louis Miller, National Institute of Allergy and Infectious Disease (NIAID)
Two microliters of his-tagged AMA1 3D7 allele protein (final concentration 25 nM) was dispensed into a 1,536-well assay plate. Small molecules and positive control peptides were pin-transferred (23 nL or 46 nL) via Kalypsys pin-tool equipped with a 1,536-pin array, resulting in final compound and peptide concentration ranges of 91.5 nM - 57.2 µM, and 15.6 nM - 2.00 µM, respectively. Unlabeled RON2 peptide or R1 peptide ([…]) that specifically binds the 3D7 AMA1 was used as a positive control that inhibited the binding of RON2L to AMA1. After 15 minutes incubation, 1 uL of biotinylated RON2 peptide (final concentration 25 nM) or buffer were dispensed and the assay plate was incubated for an additional 30 minutes at room temperature and protected from light. This was followed by an addition of 1 uL mixture of donor and acceptor beads (10 ug/mL final concentrations for each). The plates were incubated for 30 min at room temperature and read using the EnVision(R) plate reader (PerkinElmer). Maximum inhibition response was normalized to the positive control signal while no inhibition response was normalized to the DMSO treated wells.
Further: nearly all actives have a fitted effect of over 45% in size.
Potency means the concentration at half of the fitted maximal effect.
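Wherever activity change, negative = inhibition is given: 0% = vehicle wells and -100% = peptide control.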

Question: How did the “activity change, negative = inhibition” value turn out when CCOCCCN(C)C1CCN(C(=O)c2oc3ccccc3c2NC(=O)COc2cccc(C)c2)CC1 was run?
Answer: Its value is -11.2%.

Question: With COC(=O)Nc1ncc(CN2CCCCC2)s1 as the molecule, how does the “activity change, negative = inhibition” value read?
Answer: The value was 11.8%.

Question: With COc1ccc2c(c1)c(=Cc1ccc(N(C)C)cc1)c1cc(-c3ccccc3)[n+](C)n12 as the molecule, how does the Potency read?
Answer: The Potency was 17.8 µM (active).

Question: Which “activity change, negative = inhibition” value does the source give for Cc1ccc(C(=O)NCCc2nnc(SCC(=O)Nc3cccc(C(=O)O)c3)n2C)cc1 here?
Answer: Its value is 5.86%.

Question: With CN(Cc1ccccc1F)c1cc2c(c3c1ccn3C)C1CCC2O1 (stereo unspecified) as the molecule, how does the Potency read?
Answer: The Potency was 31.6 µM (active).

Question: How did the “activity change, negative = inhibition” value turn out when COc1ccc(CNC(=O)C[C@H]2C[C@H](C(=O)N3CCOCC3)[C@@]3(C)c4[nH]c5cc(CCC(=O)N(C)C)ccc5c4CCN3C2=O)cc1OC was run?
Answer: Its value is 11.3%.

Question: CC12COC3(C(=O)Nc4ccc(Cl)cn4)CC1CCC32C (stereo unspecified) was tested. Which “activity change, negative = inhibition” value did it give?
Answer: The value was 11.8%.

Question: With CCn1c(SCC(=O)Nc2cc(C)c(Cl)cc2OC)nnc1-c1ccco1 as the molecule, how does the Potency read?
Answer: Its Potency is 33.6 µM (active).

Question: How did the “activity change, negative = inhibition” value turn out when COc1ccccc1CN1CCN(C(=O)Cc2ccccc2)CC1 was run?
Answer: The value was -9.03%.

Question: Which “activity change, negative = inhibition” value does the source give for C=C1C2C[C@H](O)C(C)(C)[C@@]2(O)[C@H](O)C[C@]23C[C@@](C)(O)[C@H](CC[C@H]12)[C@H]3O (stereo partly specified) here?
Answer: The value was 6.34%.

Question: With Cn1ccc(=Nc2ccc(NC(=O)c3ccc(N=c4ccn(C)c5ccc([N+](=O)[O-])cc45)cc3)cc2)cc1 as the molecule, how does the “activity change, negative = inhibition” value read?
Answer: Its value is -10.7%.

Question: Which “activity change, negative = inhibition” value does the source give for COC(=O)c1ccc2ccccc2c1OC1OC(CO)C(O)C(O)C1NC(C)=O (stereo unspecified) here?
Answer: Its value is 6.75%.

Question: How did the Potency turn out when CSc1ccc(/C=N/N2CCN(Cc3ccccc3Cl)CC2)cc1 was run?
Answer: The Potency was 14.1 µM (active).

Question: CC(=O)c1ccc(S(=O)(=O)NC2CC(=O)N(c3ccc4c(c3)OCCO4)C2)cc1 (stereo unspecified) was tested. Which “activity change, negative = inhibition” value did it give?
Answer: The value was 5.8%.

Question: With O=C(OCC#CCSc1nnc(-c2ccncc2)o1)c1sc2ccccc2c1Cl as the molecule, how does the “activity change, negative = inhibition” value read?
Answer: Its value is 2.03%.

Question: Which “activity change, negative = inhibition” value does the source give for Cc1ccc(CN2CC(C(=O)N3CCN(S(=O)(=O)c4ccccc4)CC3)CC2=O)cc1 (stereo unspecified) here?
Answer: The value was 2.11%.

Question: COc1ccc(C2CC(c3ccc(C)cc3)Nc3nc(N)nn32)cc1 (stereo unspecified) was tested. Which Potency did it give?
Answer: Its Potency is 3.16 µM (active).

Question: How did the “activity change, negative = inhibition” value turn out when CCOC(=O)C1=C(CC)Nc2ccccc2N=C1NC(=O)c1cccc(S(=O)(=O)N2CCCC2)c1 was run?
Answer: The value was -14.1%.

Question: With CCCOc1cc(C)c(S(=O)(=O)n2nnc3ccccc32)cc1C as the molecule, how does the “activity change, negative = inhibition” value read?
Answer: The value was 7.11%.

Question: How did the “activity change, negative = inhibition” value turn out when O=C(Nn1cnnc1)c1cc(Cl)ccc1Cl was run?
Answer: Its value is 3.21%.

Question: Which Potency does the source give for CCNC(=O)N1CCNC(=O)C1CC(=O)Nc1ccc(C(=O)OCC)cc1 (stereo unspecified) here?
Answer: The Potency was “inactive”.

Question: COc1ccc(C2(CNC(=O)C(c3ccccc3)c3ccccc3)CCOCC2)cc1OC was tested. Which “activity change, negative = inhibition” value did it give?
Answer: Its value is 1.8%.

Question: For CCc1ccc(S(=O)(=O)Nc2cc3c(cc2N2CCCCC2)n(C)c(=O)c(=O)n3C)cc1, which “activity change, negative = inhibition” value is on record?
Answer: The value was -3.11%.

Question: With COCCN(CC(=O)Nc1ccccc1C)S(=O)(=O)c1ccc(S(=O)(=O)N2CCCC2)cc1 as the molecule, how does the “activity change, negative = inhibition” value read?
Answer: Its value is 2.33%.

Question: For Cc1ccc(-n2ncc(C(=O)NC3CC3)c2C2CCN(C(=O)OC(C)(C)C)CC2)c(C)c1, which “activity change, negative = inhibition” value is on record?
Answer: Its value is 21.7%.

Question: For CCCCN(C(=O)c1nn(C)c(=O)c2ccccc12)c1c(N)n(CCC)c(=O)[nH]c1=O, which “activity change, negative = inhibition” value is on record?
Answer: Its value is -1.58%.

Question: Which “activity change, negative = inhibition” value does the source give for NC(=O)CC(NC(=O)Cc1ccc(Br)cc1)c1ccc(NC2CC3CCC2C3)c([N+](=O)[O-])c1 (stereo unspecified) here?
Answer: The value was -18%.

Question: Which “activity change, negative = inhibition” value does the source give for CSc1c(SCc2ccccc2)cnn(Cc2ccccc2)c1=O here?
Answer: Its value is -9.7%.

Question: For O=C(Nc1cccnc1Oc1ncnc2cc(Cl)ccc12)c1ccc(F)cc1, which “activity change, negative = inhibition” value is on record?
Answer: The value was -12.6%.

Question: For COCCNC(=O)Nc1ccc2nc(-c3ccco3)c(-c3ccco3)nc2c1, which Potency is on record?
Answer: Its Potency is 7.08 µM (active).

Question: With NC(=O)CCCC1=NS(=O)(=O)c2ccccc2N1 as the molecule, how does the “activity change, negative = inhibition” value read?
Answer: Its value is 8.24%.

Question: Which “activity change, negative = inhibition” value does the source give for O=S(=O)(Nc1cc(S(=O)(=O)N2CCOCC2)ccc1N1CCCC1)c1cccs1 here?
Answer: Its value is 21.9%.

Question: For CCCN(CCC)S(=O)(=O)c1ccc(C(=O)N2CC3CCC(CC3)C2)cc1, which “activity change, negative = inhibition” value is on record?
Answer: Its value is -4.87%.

Question: Which “activity change, negative = inhibition” value does the source give for CC(C)NC(=O)NCCCCCCS(C)=O (stereo unspecified) here?
Answer: Its value is -0.738%.

Question: How did the “activity change, negative = inhibition” value turn out when C/C=C/C=C/C(=O)OCC(=O)Nc1ccc(Cl)cc1 was run?
Answer: The value was -15.1%.

Question: CN(c1ccccc1)S(=O)(=O)c1ccc2[nH]c(=O)[nH]c2c1 was tested. Which “activity change, negative = inhibition” value did it give?
Answer: The value was 0.947%.

Question: How did the “activity change, negative = inhibition” value turn out when Oc1cc(O)c2c(c1)OC(c1ccc(O)c(O)c1)C(O)C2 (stereo unspecified) was run?
Answer: Its value is -11.9%.

Question: How did the “activity change, negative = inhibition” value turn out when CCn1c(SCC(=O)NC2=NCCS2)nnc1C(C)NC(=O)c1ccccc1F (stereo unspecified) was run?
Answer: Its value is 6.74%.

Question: O=C(c1ccc(Br)o1)N(c1ccccn1)C1CCCCC1 was tested. Which “activity change, negative = inhibition” value did it give?
Answer: The value was -23.6%.

Question: For CCCCC(O)C1=C[N+](=O)CC=C1 (stereo unspecified), which “activity change, negative = inhibition” value is on record?
Answer: Its value is 0%.

Question: With CCCN(CCC)CC(O)COc1ccccc1C(=O)Nc1ccccc1 (stereo unspecified) as the molecule, how does the “activity change, negative = inhibition” value read?
Answer: Its value is -11.6%.

Question: For CC(c1ccco1)N(C(=O)COc1ccccc1[N+](=O)[O-])c1ccccn1 (stereo unspecified), which “activity change, negative = inhibition” value is on record?
Answer: Its value is 3.66%.

Question: Which “activity change, negative = inhibition” value does the source give for O=c1ccc2cc(S(=O)(=O)NCCCc3ccccc3)ccc2[nH]1 here?
Answer: Its value is 1.59%.

Question: COCCCNC(=O)c1c(F)c(F)c(F)c(F)c1F was tested. Which “activity change, negative = inhibition” value did it give?
Answer: Its value is 2.58%.

Question: For O=C(Nc1ccc(N2CCN(C(=O)c3cccs3)CC2)cc1)c1cccnc1Cl, which “activity change, negative = inhibition” value is on record?
Answer: Its value is -6.85%.

Question: How did the “activity change, negative = inhibition” value turn out when Cc1ccc(S(=O)(=O)/N=C(\CN2CCOCC2)N2CCOCC2)cc1 was run?
Answer: The value was 14.9%.

Question: CN(Cc1c(F)cccc1Cl)C(=O)COC(=O)Cn1cnc2ccccc2c1=O was tested. Which “activity change, negative = inhibition” value did it give?
Answer: Its value is 10.2%.

Question: How did the “activity change, negative = inhibition” value turn out when O=C(Nc1ccc2c(c1)nc1n2CCCCC1)c1cc(S(=O)(=O)N2CCOCC2)ccc1Cl was run?
Answer: Its value is -0.329%.

Question: With O=C1CCC/C=C\C[C@@H](CC(=O)N(CCO)Cc2ccccc2)C(=O)NCCO1 as the molecule, how does the “activity change, negative = inhibition” value read?
Answer: The value was 13.1%.

Question: With CCn1cc(/C=C2/SC(=S)NC2=O)c(C)n1 as the molecule, how does the “activity change, negative = inhibition” value read?
Answer: The value was -5.21%.

Question: COC(=O)c1c(NC(=O)C(=O)N2CCCCC2)sc2c1CC(C)(C)OC2 was tested. Which “activity change, negative = inhibition” value did it give?
Answer: The value was 50.7%.
